L3MBTL1 block: qHTS Assay for the Inhibitors of L3MBTL1; AID 485360, 2010; AlphaScreen L3MBTL1–H3K9me1 peptide binding; Lethal(3)malignant brain tumor-like protein 1 (Homo sapiens), Q9Y468; hit rate 0.66% among 230,000; Potency, µM (doses to about 57.1 µM), for the others: at the highest dose activity, negative = inhibition, usual class: inhibitors; note: % is set by controls: 0 for no effect and ±100 for the full control effect; nearly all actives have a fitted effect of over 60% in size
Target sequence (Q9Y468 whole entry, looked up): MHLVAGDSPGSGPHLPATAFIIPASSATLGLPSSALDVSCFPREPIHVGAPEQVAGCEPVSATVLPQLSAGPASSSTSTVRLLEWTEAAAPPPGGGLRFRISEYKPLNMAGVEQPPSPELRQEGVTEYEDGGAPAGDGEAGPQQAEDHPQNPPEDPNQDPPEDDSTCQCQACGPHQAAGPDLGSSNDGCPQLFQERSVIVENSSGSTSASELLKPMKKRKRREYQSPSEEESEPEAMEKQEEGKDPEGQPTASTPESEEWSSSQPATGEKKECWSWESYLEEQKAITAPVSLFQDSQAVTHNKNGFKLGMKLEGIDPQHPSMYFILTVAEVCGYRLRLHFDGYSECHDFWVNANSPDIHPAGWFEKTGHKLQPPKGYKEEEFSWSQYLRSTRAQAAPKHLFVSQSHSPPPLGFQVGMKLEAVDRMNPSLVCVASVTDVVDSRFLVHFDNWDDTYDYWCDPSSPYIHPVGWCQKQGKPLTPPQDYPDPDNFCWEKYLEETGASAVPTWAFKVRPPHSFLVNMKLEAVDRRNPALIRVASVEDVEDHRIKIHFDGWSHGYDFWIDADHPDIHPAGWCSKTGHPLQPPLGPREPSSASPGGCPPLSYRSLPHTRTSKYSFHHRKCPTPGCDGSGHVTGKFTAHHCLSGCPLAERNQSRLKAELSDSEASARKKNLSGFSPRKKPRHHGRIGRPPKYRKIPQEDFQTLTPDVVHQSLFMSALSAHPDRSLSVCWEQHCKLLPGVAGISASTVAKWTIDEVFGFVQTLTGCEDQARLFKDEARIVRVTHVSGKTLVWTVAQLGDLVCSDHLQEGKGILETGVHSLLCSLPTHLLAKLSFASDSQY
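Read-out is AlphaScreen signal from streptavidin donor and nickel chelate acceptor beads (10 ug/mL final each) bridging L3MBTL1 (50 nM) and biotinylated K9-monomethylated H3(1-15) peptide (75 nM), after 30 min compound exposure at room temperature.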
BAZ2B inh: qHTS Assay for Inhibitors of BAZ2B | Bromodomain adjacent to zinc finger domain protein 2B (Homo sapiens), Q9UIF8 | AlphaScreen BAZ2B-H3K14Ac peptide displacement | Potency, µM (highest dose often 114 µM), for the others: at the top dose activity change, negative = inhibition, actives largely listed as inhibitors | hit rate 4.4% among 360,000 | AID 504333, 2011; note: % is set by controls: 0 for no effect and ±100 for the full control effect; nearly all actives have a fitted effect of over 60% in size
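AlphaScreen displacement: compounds (up to 110uM) incubated 30 min at room temperature with a preformed 50 nM BAZ2B/50 nM biotinylated H3K14Ac peptide complex in PBS pH 7.4 with Tween-20. Donor and acceptor beads at 10 ug/mL final added, 20 min light-protected before reading.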
HP1b binding inh: HTS for Inhibitors of HP1-beta Chromodomain Interactions with Methylated Histone Tails; AlphaScreen HP1-beta / biotin-H3K9me3 peptide binding; hit rate 0.56% among 390,000; AID 540317, 2011; Potency, µM (doses to about 114 µM), inactives show at the highest dose activity change, negative = inhibition, hits mostly inhibitors; Chromobox protein homolog 1 (Homo sapiens), P83916; note: nearly all actives have a fitted effect of over 70% in size
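AlphaScreen: HP1-beta (50 nM) preformed 30 min with biotin-H3(1-18)K9me3 peptide (50 nM) in PBS pH 7.4, 0.01% Tween-20. Compound added for 30 min at RT, then streptavidin donor/nickel chelate acceptor beads (10 ug/mL) for 30 min.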
Sfp inh: qHTS Assay for Inhibitors of Bacillus subtilis Sfp phosphopantetheinyl transferase (PPTase); 4'-phosphopantetheinyl transferase ffp (Bacillus subtilis), Q9F4F7; hit rate 3.5% among 310,000; Potency, µM, for inactives: largest response in the series, negative = inhibition, usual class: inhibitors; AID 1490, 2009; Biochemical Sfp PPTase activity, qHTS;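 note: the enzyme is Sfp with the accession as filed and its product quenches rhodamine fluorescence; 0% = enzyme reaction without inhibitor and -100% = no enzyme wells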
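Sfp 15 nM + cpd, 15 min RT; start w/ rhodamine-CoA 5 uM, BHQ-2-YbbR 12.5 uM (final); 50 mM Hepes pH 7.6, 10 mM MgCl2, 0.01% NP-40, 0.01% BSA; read 525/598 nm at 0 and 30 min.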
JMJD2A Tudor inh: qHTS Assay for Inhibitors of JMJD2A-Tudor Domain; Lysine-specific demethylase 4A (Homo sapiens), O75164; hit rate 4.4% among 390,000; AlphaScreen JMJD2A-Tudor / H3K4me3 peptide binding; Potency, µM (titrated, usually from 114 µM), for inactives: at the highest dose activity change, negative = inhibition, most hits filed as inhibitors; note: % is set by controls: 0 for no effect and ±100 for the full control effect; nearly all actives have a fitted effect of over 50% in size
G9a inh: qHTS Assay for Inhibitors of Histone Lysine Methyltransferase G9a. G9a H3K9 monomethylation, AlphaScreen, 2 h. Potency, µM (doses to about 102 µM), without a hit: top-dose activity, negative = inhibition, usual class: inhibitors. Histone-lysine N-methyltransferase EHMT2 (Homo sapiens), Q96KQ7. hit rate 8.8% among 350,000; note: % is set by controls: 0 for no effect and ±100 for the full control effect; nearly all actives have a fitted effect of over 75% in size
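Compounds were preincubated with 20 nM G9a for 15 min, after which biotinylated H3K9 peptide (500 nM) and SAM (20 uM) started a 2 h room-temperature reaction. Monomethylated product was quantified by antibody-based AlphaScreen chemiluminescence.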
* = called active by the depositor; ! = not confirmed by another sample; [ ] = another dose, or the depositor's remark. Rows were chosen to be rich in hits. Some 12% of all compounds tested hit in one or more screens of this group. Calls come from the whole dose curve; as a rule, active = well fitted curve in the direction sought with a large enough effect; inconclusive = small, poorly fitted or top-dose-only effect, or another doubt; inactive = no such curve, though single readings can be large; an effect the other way counts as inactive or inconclusive. Potency is the fitted concentration of half-maximal effect.

Cc1nc2c(C)cccn2c1/C(O)=C1\C(=O)C(=O)N(CCN(C)C)C1c1ccco1 (configuration not stated) was read as L3MBTL1 block -1%, BAZ2B inh 0%, HP1b binding inh 17%, Sfp inh -7%, JMJD2A Tudor inh 22µM* and G9a inh -45%.
CCOc1ccccc1OCCN1CCC(Cc2ccccc2)CC1 was read as L3MBTL1 block -6%, BAZ2B inh 56µM*, HP1b binding inh -13%, Sfp inh -5%, JMJD2A Tudor inh 45µM* and G9a inh 16µM*.
CCOC(=O)N1CCN(C(=O)CN2C(=O)COc3ccc(C(C)(C)C)cc32)CC1 was read as L3MBTL1 block 35%, BAZ2B inh 38%, HP1b binding inh -3%, Sfp inh -10%, JMJD2A Tudor inh 89µM* and G9a inh inconclusive.
Screening COc1ccc(C(=O)N(Cc2cc(OC)c(OC)c(OC)c2)C2CCS(=O)(=O)C2)cc1Cl (configuration not stated) returned BAZ2B inh 3%, HP1b binding inh 40%, JMJD2A Tudor inh -1% and G9a inh 9%[59 µM].
For Cc1ccc(S(=O)(=O)N2CCC(N3CCC(C)CC3)CC2)cc1 the results were BAZ2B inh inconclusive, HP1b binding inh inconclusive, Sfp inh -8%, JMJD2A Tudor inh 1.6µM* and G9a inh 25µM*.
COCCN(C(=O)COC(=O)COc1ccc(Cl)c(C)c1)c1c(N)n(Cc2ccccc2)c(=O)[nH]c1=O was read as BAZ2B inh -3%, HP1b binding inh 17%, Sfp inh 4%, JMJD2A Tudor inh -20% and G9a inh 40µM*.
Cn1c2[n+](c3ccc(Cl)cc3c1=O)Cc1ccccc1-2 was read as BAZ2B inh -6%, HP1b binding inh 45%, Sfp inh -16%, JMJD2A Tudor inh -15% and G9a inh 28µM*.
`COc1ccc(N=Nc2cc(-c3ccccc3)ccc2O)cc1` gave L3MBTL1 block inconclusive, BAZ2B inh 10µM*, HP1b binding inh inconclusive, Sfp inh 1%, JMJD2A Tudor inh 13µM* and G9a inh inconclusive.
Screening CCOC(=O)CNC(=O)c1cc2c(=O)n3cccc(C)c3nc2n1C returned BAZ2B inh inconclusive, HP1b binding inh 25%, JMJD2A Tudor inh -19% and G9a inh -30%[59 µM].
For CCOc1ccc(N=C2NC(=O)C(CC(=O)O)S2)cc1 (configuration not stated) the results were L3MBTL1 block 7%, BAZ2B inh -6%, HP1b binding inh 24%, Sfp inh 4%, JMJD2A Tudor inh 5% and G9a inh 31%[12.7 µM].
Screening Cc1cccn2cc(CSc3nnc(Nc4ccc(C(C)C)cc4)s3)nc12 returned L3MBTL1 block -12%, BAZ2B inh -37%, HP1b binding inh 14%, Sfp inh -2%, JMJD2A Tudor inh -29% and G9a inh 40µM*.
`CC1=NC(=O)C(N=Nc2ccccc2C(=O)O)N1c1ccccc1` (configuration not stated) gave L3MBTL1 block -2%, BAZ2B inh 28µM*, HP1b binding inh -13%, Sfp inh -7%, JMJD2A Tudor inh inconclusive and G9a inh -12%[12.7 µM].
O=C(c1ccccc1O)N(Cc1cccs1)Cc1cccs1 was read as JMJD2A Tudor inh -22%.
For CCOC(=O)c1c(/N=C/c2cc(OC)cc([N+](=O)[O-])c2O)sc(C)c1C the results were L3MBTL1 block -1%, BAZ2B inh 50µM*, HP1b binding inh inconclusive, Sfp inh inconclusive, JMJD2A Tudor inh inconclusive and G9a inh 20µM*.
For Cc1n[nH]c(=S)n(/N=C/c2cccc([N+](=O)[O-])c2)c1=O the results were L3MBTL1 block 11%, BAZ2B inh 3%, HP1b binding inh 29%, Sfp inh -12%, JMJD2A Tudor inh inconclusive and G9a inh -7%.
Screening NC(=O)c1ccccc1OCC(=O)N1CCC(Cc2ccccc2)CC1 returned L3MBTL1 block 1%, BAZ2B inh -4%, HP1b binding inh 41%, JMJD2A Tudor inh -9% and G9a inh 1%[12.7 µM].
O=C(CSc1nnc(-c2ccccn2)n1Cc1ccco1)c1ccc(Cl)cc1 was read as L3MBTL1 block -18%, BAZ2B inh inconclusive, HP1b binding inh 13%, Sfp inh -26%, JMJD2A Tudor inh inconclusive and G9a inh 40µM*.
Screening COc1ccc(CNc2ccc3c(c2)nc(C)n3C)cc1OC returned BAZ2B inh -20%, HP1b binding inh 15%, Sfp inh 28%, JMJD2A Tudor inh -14% and G9a inh 40µM*.
`COc1ccc(CN(Cc2ccccc2)C(=O)c2ccco2)cc1COc1ccc(NC(C)=O)cc1` gave HP1b binding inh 0% and JMJD2A Tudor inh inconclusive.
Cc1ccc2[nH]c(=O)c(CN(Cc3ccccc3)Cc3nnnn3C3CCCC3)cc2c1 was read as BAZ2B inh inconclusive, HP1b binding inh 9%, Sfp inh 40µM*, JMJD2A Tudor inh inconclusive and G9a inh -43%[12.7 µM].
`O=C1CCC[C@@H]2Cc3[nH]c4c(Cl)ccc(Cl)c4c3[C@@H]3CCN1[C@H]23` gave L3MBTL1 block 0%, BAZ2B inh -11%, HP1b binding inh -10%, Sfp inh 0%, JMJD2A Tudor inh -30% and G9a inh 50µM*.
CCOC(=O)c1[nH]c(C)c(CCC(=O)NCc2ccc(N(C)C)cc2)c1C was read as BAZ2B inh -21%, HP1b binding inh 29%[57 µM], JMJD2A Tudor inh inconclusive and G9a inh inconclusive.
`COc1ccc(/C=N/NS(=O)(=O)c2ccc(C)cc2)cc1OC(=O)c1ccc(C)cc1` gave BAZ2B inh -2%, HP1b binding inh -6%, Sfp inh 23%, JMJD2A Tudor inh -28% and G9a inh inconclusive.
Screening CC(=O)N(c1ccc2oc(=O)sc2c1)S(=O)(=O)c1cccs1 returned L3MBTL1 block -4%, BAZ2B inh -9%, HP1b binding inh 28%, Sfp inh 11µM*, JMJD2A Tudor inh inconclusive and G9a inh inconclusive.
For S=c1[nH]nc(Nc2ccccc2Cl)s1 the results were BAZ2B inh 45µM*, HP1b binding inh 22µM*, Sfp inh -93%, JMJD2A Tudor inh 6.3µM* and G9a inh 1.4µM*.
Screening Cc1oc(-c2cc(F)ccc2F)nc1CN1CCN(c2ncnc3ccccc23)CC1 returned L3MBTL1 block 35%, BAZ2B inh 36%, HP1b binding inh 16%, Sfp inh 40µM* and JMJD2A Tudor inh -22%.
NS(=O)(=O)c1ccc(N2N=C(c3ccccc3)CC2c2cccc(F)c2)cc1 (configuration not stated) was read as L3MBTL1 block 54%, BAZ2B inh 41%, HP1b binding inh 54%, Sfp inh 2%, JMJD2A Tudor inh 35% and G9a inh 67%[59 µM].

From PubChem
